Records with an inconclusive call do not appear. A call without a number means that no potency is given here. Active and inactive are the calls of the source. The call rests on the fitted dose curve; in most records, active means well fitted activation curve with a large enough effect in the repeat runs; inconclusive means weak or mixed curves; inactive means flat fitted curve, though single readings scatter.
Experiment: A CellTox Green Cytotoxicity Assay to monitor cytotoxicity in HEK293 cells - 16 hour (AID 1224888); further: nearly all actives have a fitted effect of over 35% in size
Settings: CellTox Green fluorescence; series mostly up to 76.8 µM
Outline: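 HEK293 cells, 600/well, were preincubated 5 hours and then exposed to compounds at 37 C for up to 40 hours. A cell-impermeant cyanine dye staining dead-cell DNA was read by fluorescence at 0, 8, 16, 24, 32 and 40 h time points.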

Compound | Potency
C=CC(=O)NCOCC(C)C | inactive
CC(C)C(OC(=O)c1ccccc1)C(C)(C)COC(=O)c1ccccc1 (stereo not given) | inactive
C=CCNc1nc(NCC=C)nc(N2CCN(C(c3ccc(F)cc3)c3ccc(F)cc3)CC2)n1 | inactive
CCCCN(CCCC)C(=S)SSC(=S)N(CCCC)CCCC | inactive
Fc1ccccc1[C@@H](F)COC1CCC(Nc2ncnc3[nH]ncc23)CC1 (stereo not given in full) | inactive
CC1=CC(O)CC(C)(C)C1 (stereo not given) | inactive
O=c1[nH]c2ccc(S(=O)CCN3CCC(Cc4ccc(F)cc4)CC3)cc2o1 (stereo not given) | inactive
CCOC(=O)N1CCC(n2c(=O)[nH]c3cc(Cl)ccc32)CC1 | inactive
NC(=O)N(O)[C@@H]1C=C[C@H](Oc2cccc(Oc3ccc(F)cc3)c2)C1 | inactive
CCCCC(CC)C(=O)OCCOCCOCCOCCOC(=O)C(CC)CCCC (stereo not given) | inactive
O=[N+]([O-])c1cccc(S(=O)(=O)NCCNS(=O)(=O)c2cccc([N+](=O)[O-])c2)c1 | inactive
CCCCC1C(=O)N(c2ccccc2)N(c2ccc(O)cc2)C1=O (stereo not given) | inactive
CC(C)(C)C(=O)O | inactive
COc1cc2ncnc(Nc3ccc(F)c(Cl)c3)c2cc1OCCCN1CCOCC1 | inactive
CC1CC(=O)NN=C1c1ccc(NCC(C)(C)NCC(O)COc2cc(Cl)ccc2C#N)cc1 (stereo not given) | inactive
CC(CCc1ccc2c(c1)OCO2)NN (stereo not given) | inactive
O=C(N[C@@H](c1ccccc1)[C@@H]1CCCCN1)c1cccc(C(F)(F)F)c1Cl | inactive
O=C(CCC1CCN(Cc2ccccc2)CC1)c1ccc2c(c1)NCCCC2 | inactive
CCCCCCOC(=O)C(C)C | inactive
CCCOC(=O)c1ccc(C(=O)OCCC)nc1 | inactive
CO/N=C1\CN(c2nc3c(cc2F)c(=O)c(C(=O)O)cn3C2CC2)CC1CN (stereo not given) | inactive
CCOC(=O)CC(=O)C(=O)OCC | inactive
O=S1OCCO1 | inactive
CC1CC(O)CC(C)(C)C1 (stereo not given) | inactive
CCCCC(=O)O[C@]1(C(=O)CO)[C@@H](C)C[C@H]2[C@@H]3CCC4=CC(=O)C=C[C@]4(C)[C@@]3(F)[C@@H](O)C[C@@]21C | inactive
CC(=O)[C@H]1CC[C@H]2[C@@H]3C[C@H](C)C4=CC(=O)CC[C@]4(C)[C@H]3[C@@H](O)C[C@]12C | inactive
CC(=O)Oc1ccc2c(c1)CC[C@@H]1[C@@H]2CC[C@]2(C)[C@@H](O)CC[C@@H]12 | inactive
CC(=O)OCC(=O)[C@H]1CC[C@H]2[C@@H]3CCC4=CC(=O)CC[C@]4(C)[C@H]3CC[C@]12C | inactive
CCCC1C(CC)=CC(CC)=CN1c1ccccc1 (stereo not given) | inactive
C1COCO1 | inactive
